Drawing on PMC8384837, “Expanding the binding specificity for RNA recognition by a PUF domain”, this text covers binding signal for 7 sequences.

Substitutions are numbered along the chain they refer to.

Common to all, as to experiment: yeast three-hybrid, YBZ-1, SC-Leu-His + 0.5 mM 3-AT, 4 days
What all share (details): tags: N-Gal4 AD-HA kept; label: inside an RPR1-promoter hybrid RNA with tandem MS2 sites; ssRNA

In one assay the target is PUM1 PUF domain R8-TRK (Homo sapiens, UniProt Q14671 828-1176, N1122T;Y1123R;Q1126K). The procedure, abridged: (§1)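 The interaction score is the logarithmic change in variant frequency from input to selection. It uses log2, with a pseudocount of 1 for absent variants, and frequencies came from PCR-amplified, Illumina-sequenced repeat regions. The libraries were Pumilio-1 PUF domains randomized at the three base-contacting residues per repeat, co-expressed with matching RNA elements in strain YBZ-1 (LexA–MS2 coat fusion, HIS3 reporter). Plating lasted four days on SC-Leu (input) or SC-Leu-His + 0.5 mM 3-AT (selection).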

The next assay addresses PUM1 PUF domain R8-RKV (Homo sapiens, UniProt Q14671 828-1176, N1122R;Y1123K;Q1126V). The procedure, abridged:
as §1

The target of the next assay is PUM1 PUF domain R8-LYL (Homo sapiens, UniProt Q14671 828-1176, N1122L;Q1126L). The method, boiled down:
as §1

In the next assay the target is PUM1 PUF domain R1-KCN (Homo sapiens, UniProt Q14671 828-1176, S863K;R864C;Q867N). The procedure, abridged: as §1
A further assay concerns the target PUM1 PUF domain R1-GCK (Homo sapiens, UniProt Q14671 828-1176, S863G;R864C;Q867K). The method, boiled down: as §1
Another assay addresses PUM1 PUF domain R3-LNS (Homo sapiens, UniProt Q14671 828-1176, C935L;R936N;Q939S). The method, boiled down: as §1
A further assay addresses PUM1 PUF domain R4-WGG (Homo sapiens, UniProt Q14671 828-1176, N971W;H972G;Q975G). The method, boiled down:
as §1

The target in a further assay is PUM1 PUF domain R8-PYW (Homo sapiens, UniProt Q14671 828-1176, N1122P;Q1126W). The method, boiled down:
as §1

For another assay, the target named is PUM1 PUF domain R5-SLC (Homo sapiens, UniProt Q14671 828-1176, C1007S;R1008L;Q1011C). The method, boiled down: as §1
In the next assay the target is PUM1 PUF domain R4-SPN (Homo sapiens, UniProt Q14671 828-1176, N971S;H972P;Q975N). The method, boiled down:
as §1

The next assay addresses T1, PUM1 PUF domain R6-RRE (Homo sapiens, UniProt Q14671 828-1176, N1043R;Y1044R;Q1047E).
T1 sequence: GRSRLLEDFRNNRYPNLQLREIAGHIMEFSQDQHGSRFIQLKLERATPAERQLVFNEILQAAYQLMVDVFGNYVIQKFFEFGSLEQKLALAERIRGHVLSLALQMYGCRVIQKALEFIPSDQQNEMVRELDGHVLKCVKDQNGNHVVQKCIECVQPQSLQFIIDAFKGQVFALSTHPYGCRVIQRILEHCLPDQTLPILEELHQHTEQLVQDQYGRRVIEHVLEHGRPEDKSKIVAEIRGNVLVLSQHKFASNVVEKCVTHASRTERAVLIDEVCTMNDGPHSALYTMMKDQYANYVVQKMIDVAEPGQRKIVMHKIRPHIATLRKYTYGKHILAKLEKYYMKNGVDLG
The method, boiled down: as §1

The next assay concerns the target PUM1 PUF domain R4-NNC (Homo sapiens, UniProt Q14671 828-1176, H972N;Q975C). The method, boiled down:
as §1

The target in another assay is PUM1 PUF domain R5-RFW (Homo sapiens, UniProt Q14671 828-1176, C1007R;R1008F;Q1011W). The method, boiled down:
as §1

For the next assay, the target named is T2, PUM1 PUF domain R6-RYK (Homo sapiens, UniProt Q14671 828-1176, N1043R;Q1047K).
T2 sequence: T1 sequence with R217Y, E220K
The procedure, abridged:
as §1

The target in another assay is PUM1 PUF domain R5-KYA (Homo sapiens, UniProt Q14671 828-1176, C1007K;R1008Y;Q1011A). The procedure, abridged:
as §1

Another assay addresses PUM1 PUF domain R5-RLQ (Homo sapiens, UniProt Q14671 828-1176, C1007R;R1008L). The procedure, abridged:
as §1

The target in a further assay is PUM1 PUF domain R5-RRF (Homo sapiens, UniProt Q14671 828-1176, C1007R;Q1011F). The procedure, abridged: as §1

Chain of PUM1 PUF domain R4-WGG (Q14671 828-1176 N971W/H972G/Q975G): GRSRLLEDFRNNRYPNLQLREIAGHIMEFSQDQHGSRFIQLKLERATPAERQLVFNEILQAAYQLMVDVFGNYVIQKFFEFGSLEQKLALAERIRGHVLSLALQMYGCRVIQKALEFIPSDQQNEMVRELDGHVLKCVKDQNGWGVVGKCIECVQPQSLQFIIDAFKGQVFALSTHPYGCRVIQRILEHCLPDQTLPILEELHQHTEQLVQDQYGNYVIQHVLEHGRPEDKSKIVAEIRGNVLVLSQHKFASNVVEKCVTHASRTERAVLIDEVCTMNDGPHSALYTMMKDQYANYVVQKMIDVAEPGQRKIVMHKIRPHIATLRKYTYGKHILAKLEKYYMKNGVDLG

“GGCUAGAACUAGUGGAUCCCCCGGCGCCCGGCGGCUCGAGCCCGGGUAAGCGUAAAUAGUCUGCAUGCCGCCGGGCGCCAUGCCUGCAGGUCGACUCUAGAAAACAUG”: the results for the binding signal in the assay with PUM1 PUF domain R8-TRK, with PUM1 PUF domain R8-RKV and in the assay with PUM1 PUF domain R8-LYL were 3.25 log2 enrichment (interaction score), 2.31 log2 enrichment (interaction score) and 2.29 log2 enrichment (interaction score), respectively.
Take “GGCUAGAACUAGUGGAUCCCCCGGCGCCCGGCGGCUCGAGCCCGGGUAAGUGUAAAUUGUCUGCAUGCCGCCGGGCGCCAUGCCUGCAGGUCGACUCUAGAAAACAUG”: the binding signal in the assay with PUM1 PUF domain R1-KCN was 3.67 log2 enrichment (interaction score); with PUM1 PUF domain R1-GCK, 1.58 log2 enrichment (interaction score).
Regarding “GGCUAGAACUAGUGGAUCCCCCGGCGCCCGGCGGCUCGAGCCCGGGUAAGUGUAAGUAGUCUGCAUGCCGCCGGGCGCCAUGCCUGCAGGUCGACUCUAGAAAACAUG”, the binding signal in the assay with PUM1 PUF domain R3-LNS was 4.27 log2 enrichment (interaction score).
With “GGCUAGAACUAGUGGAUCCCCCGGCGCCCGGCGGCUCGAGCCCGGGUAAGUGUAGAUAGUCUGCAUGCCGCCGGGCGCCAUGCCUGCAGGUCGACUCUAGAAAACAUG”, the binding signal in the assay with PUM1 PUF domain R4-WGG was 1.6 log2 enrichment (interaction score).
Consider “GGCUAGAACUAGUGGAUCCCCCGGCGCCCGGCGGCUCGAGCCCGGGUAAGUGUAAUUAGUCUGCAUGCCGCCGGGCGCCAUGCCUGCAGGUCGACUCUAGAAAACAUG”, for which the binding signal with PUM1 PUF domain R3-LNS is 3.52 log2 enrichment (interaction score).
Turning to “GGCUAGAACUAGUGGAUCCCCCGGCGCCCGGCGGCUCGAGCCCGGGUAAGUGUAAAUAGUCUGCAUGCCGCCGGGCGCCAUGCCUGCAGGUCGACUCUAGAAAACAUG”, the binding signal with PUM1 PUF domain R8-PYW was 3.3 log2 enrichment (interaction score); with PUM1 PUF domain R8-TRK it was 2.15 log2 enrichment (interaction score); with PUM1 PUF domain R5-SLC, 0.65 log2 enrichment (interaction score); in the assay with PUM1 PUF domain R4-SPN, 2.58 log2 enrichment (interaction score); with PUM1 PUF domain R6-RRE it was 4.26 log2 enrichment (interaction score); in the assay with PUM1 PUF domain R4-NNC, 2.42 log2 enrichment (interaction score). In addition, the binding signal with PUM1 PUF domain R8-LYL was 0.84 log2 enrichment (interaction score); with PUM1 PUF domain R4-WGG, 2.44 log2 enrichment (interaction score); with PUM1 PUF domain R5-RFW, 1.35 log2 enrichment (interaction score); in the assay with PUM1 PUF domain R6-RYK it was 3.06 log2 enrichment (interaction score); in the assay with PUM1 PUF domain R5-KYA, 3.48 log2 enrichment (interaction score).
“GGCUAGAACUAGUGGAUCCCCCGGCGCCCGGCGGCUCGAGCCCGGGUAAGUGUCAAUAGUCUGCAUGCCGCCGGGCGCCAUGCCUGCAGGUCGACUCUAGAAAACAUG”: the binding signal with PUM1 PUF domain R5-RLQ was 2.19 log2 enrichment (interaction score); in the assay with PUM1 PUF domain R5-RRF, 3.03 log2 enrichment (interaction score); in the assay with PUM1 PUF domain R5-RFW, 3.42 log2 enrichment (interaction score); in the assay with PUM1 PUF domain R5-KYA, 3.04 log2 enrichment (interaction score).
